Reference: PubChem BioAssay (NCATS)
Results filed as inconclusive are left out. Activity calls are given as the source filed them. Calls follow the shape of the dose curve; as a rule, active = well fitted curve in the direction sought with a large enough effect; inconclusive = small, poorly fitted or top-dose-only effect, or another doubt; inactive = no such curve, though single readings can be large; an effect the other way counts as inactive or inconclusive.

Tests used:
[1] = NS1 protein of Zika virus - qHTS assay to identify small molecule inhibitors in human HEK 293 cells (AID 1347053); also: series mostly up to about 46 µM; nearly all actives have a fitted effect of over 55% in size
Method in brief: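 Following 20 h seeding, HEK 293 cells took compound, then 1 h later ZIKV MR766 (MOI = 0.5). Incubation ran 24 h at 37 C before TR-FRET detection of NS1; a drop in signal indicates inhibition.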

[2] = qHTS of pediatric cancer cell lines to identify multiple opportunities for drug repurposing: Primary screen for TC32 cells (AID 1347089); also: nearly all actives have a fitted effect of over 60% in size
Method in brief: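 Luminescent ATP read-out (CellTiter-Glo) of metabolically active TC32 cells after 48 h exposure. Concentration-response curves came from 11-point (MIPE, 0.78 nM–46 µM) or 8-point (NPC, 0.59 nM–46 µM) primary titrations; follow-up used 11 points.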

[3] = qHTS of pediatric cancer cell lines to identify multiple opportunities for drug repurposing: Primary screen for DAOY cells (AID 1347090); also: series mostly up to about 46 µM; nearly all actives have a fitted effect of over 55% in size
Method in brief: (§1)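 Cell viability, CellTiter-Glo luminescence; 500-1,000 cells/well, 8- or 11-point titration, 48 h compound exposure at 37 degrees C, 5% CO2. Controls: DMSO neutral, bortezomib 2.3 µM final as positive.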

[4] = qHTS of pediatric cancer cell lines to identify multiple opportunities for drug repurposing: Primary screen for SJ-GBM2 cells (AID 1347091)
Method in brief: as §1

[5] = qHTS of pediatric cancer cell lines to identify multiple opportunities for drug repurposing: Primary screen for A673 cells (AID 1347092); also: nearly all actives have a fitted effect of over 45% in size
Method in brief: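 Cell viability of A673 measured by CellTiter-Glo ATP luminescence after 48 hours compound exposure. Dilution series spanned 0.78 nM to 46 µM (MIPE, 11-point) or 0.59 nM to 46 µM (NPC, 8-point); bortezomib 2.3 uM positive control.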

[6] = qHTS of pediatric cancer cell lines to identify multiple opportunities for drug repurposing: Primary screen for SK-N-MC cells (AID 1347093); also: series mostly up to about 46 µM
Method in brief: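 Metabolically active cells were quantified by ATP-dependent luminescence (CellTiter-Glo, 15 min at room temperature) following 48 h treatment. Cells had been plated at 500-1,000 per well and settled for 5 h beforehand.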

[7] = qHTS of pediatric cancer cell lines to identify multiple opportunities for drug repurposing: Primary screen for BT-37 cells (AID 1347094); also: series mostly up to about 57 µM
Method in brief: (§2)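 Primary screen of approved and investigational compounds on cells in growth media at 37 degrees C, 5% CO2. MIPE set at 11-point and NPC set at 8-point dilutions; viability scored by ATP-based luminescence at 48 hours.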

[8] = qHTS of pediatric cancer cell lines to identify multiple opportunities for drug repurposing: Primary screen for NB-EBc1 cells (AID 1347095)
Method in brief: as §2

[9] = qHTS of pediatric cancer cell lines to identify multiple opportunities for drug repurposing: Primary screen for U-2 OS cells (AID 1347096); also: nearly all actives have a fitted effect of over 50% in size
Method in brief: (§3)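 Cells (500-1,000/well) rested 5 h, then received compounds for 48 h; metabolically active cells were measured by CellTiter-Glo luminescence. Final concentrations spanned up to 46 µM (MIPE, 11-point) or 0.59 nM-46 µM (NPC, 8-point) in primary screens, 11-point in follow-ups.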

[10] = qHTS of pediatric cancer cell lines to identify multiple opportunities for drug repurposing: Primary screen for Saos-2 cells (AID 1347097); also: nearly all actives have a fitted effect of over 40% in size
Method in brief: as §2

[11] = qHTS of pediatric cancer cell lines to identify multiple opportunities for drug repurposing: Primary screen for SK-N-SH cells (AID 1347098); also: nearly all actives have a fitted effect of over 65% in size
Method in brief: as §3

[12] = qHTS of pediatric cancer cell lines to identify multiple opportunities for drug repurposing: Primary screen for NB1643 cells (AID 1347099); also: nearly all actives have a fitted effect of over 50% in size
Method in brief: as §2

[13] = qHTS of pediatric cancer cell lines to identify multiple opportunities for drug repurposing: Primary screen for LAN-5 cells (AID 1347100)
Method in brief: as §3

[14] = qHTS of pediatric cancer cell lines to identify multiple opportunities for drug repurposing: Primary screen for BT-12 cells (AID 1347101); also: nearly all actives have a fitted effect of over 25% in size
Method in brief: as §3

[15] = qHTS of pediatric cancer cell lines to identify multiple opportunities for drug repurposing: Primary screen for Rh18 cells (AID 1347102); also: nearly all actives have a fitted effect of over 65% in size
Method in brief: as §3

[16] = qHTS of pediatric cancer cell lines to identify multiple opportunities for drug repurposing: Primary screen for OHS-50 cells (AID 1347103); also: nearly all actives have a fitted effect of over 40% in size
Method in brief: as §3

[17] = qHTS of pediatric cancer cell lines to identify multiple opportunities for drug repurposing: Primary screen for RD cells (AID 1347104); also: nearly all actives have a fitted effect of over 55% in size
Method in brief: as §2

[18] = qHTS of pediatric cancer cell lines to identify multiple opportunities for drug repurposing: Primary screen for MG 63 (6-TG R) cells (AID 1347105); also: nearly all actives have a fitted effect of over 50% in size
Method in brief: as §2

[19] = qHTS of pediatric cancer cell lines to identify multiple opportunities for drug repurposing: Primary screen for control Hh wild type fibroblast cells (AID 1347106);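 also: series mostly up to about 46 µM; a drop in luminescence marks cytotoxicity and a rise apparent proliferation; nearly all actives have a fitted effect of over 55% in size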
Method in brief: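 Viability after 48 h compound treatment at 37C, 500-1,000 cells/well, read as ATP luminescence with CellTiter-Glo. Primary screens used 11-point (MIPE, 0.78 nM-46 µM) or 8-point (NPC, 0.59 nM-46 µM) final concentrations; follow-up screens used 11-point dilutions.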

[20] = qHTS of pediatric cancer cell lines to identify multiple opportunities for drug repurposing: Primary screen for Rh30 cells (AID 1347107); also: series mostly up to about 46 µM; nearly all actives have a fitted effect of over 75% in size
Method in brief: as §3

Measured: Potency

CN(C(=O)c1c(O)c2ccccc2n(C)c1=O)c1ccccc1
inactive: all assays above

CN[C@@H]1[C@H](O)[C@H](NC)[C@H]2O[C@@]3(O)C(=O)C[C@@H](C)O[C@H]3O[C@@H]2[C@H]1O
not listed: [16]
inactive: all other assays above

O[C@@H]1CO[C@H]2[C@@H]1OC[C@@H]2O
inactive: all assays above

CN1CC(=O)NC1=N
not listed: [18]
inactive: all other assays above

CCOC(=O)c1cccnc1
inactive: all assays above

C[C@]1(Cn2ccnn2)[C@H](C(=O)O)N2C(=O)C[C@H]2S1(=O)=O
inactive: all assays above

CC1CCN(CCCC(=O)c2ccc(F)cc2)CC1
inactive: all assays above

CN[C@@H]1[C@@H](O)[C@@H](O[C@@H]2[C@H](O)[C@H](O[C@H]3OC(CN)=CC[C@H]3N)[C@@H](N)C[C@H]2N)OCC1(C)O (stereo not given in full)
not listed: [16] | [19]
inactive: all other assays above

CC(=O)NCc1c(I)c(NC(C)=O)c(I)c(C(=O)O)c1I
inactive: all assays above

CC(=O)N1C[C@H](O)C[C@H]1C(=O)O
not listed: [12]
inactive: all other assays above

CCCCCC(C)N (stereo not given)
not listed: [10] | [19]
inactive: all other assays above

Cn1cc(C(=O)[C@@H]2CCc3nc[nH]c3C2)c2ccccc21
not listed: [11] | [16]
inactive: all other assays above

Cc1c(I)c(=O)n(-c2ccccc2)n1C
not listed: [9]
inactive: all other assays above

O=C1C(c2[nH]c3ccccc3c2O)=Nc2ccccc21
not listed: [12] | [18]
inactive: all other assays above

OCC(O)CS (stereo not given)
not listed: [10] | [12] | [19]
inactive: all other assays above
